From the supplement of paper PMC4894684
Structures can show the parent of a compound that is named as a salt. ± gives the standard deviation of the averaged measurements. Screen size: about 1,000 compounds; about 15 (2%) showed an effect of 50% or more. The sample as a whole holds a higher share of strong results than the screen did.

What follows are compounds tested on HFF (assay: uninfected host cell viability relative to vehicle control; higher = less host cell toxicity). Conditions: 5 µM; 72 h; oxygen 21 %.

SMILES	uninfected host cell viability [%]
CC[C@@H]1Cn2c(c3nc(-c4ccccc4)nc-3n(C)c2=O)N1	89.2 ± 4.1
Cc1ccccc1N1CCN(S(=O)(=O)C[C@]23CC[C@H](C[C@@H]2NC(=O)[C@@H](N)CCS(C)(=O)=O)C3(C)C)CC1 [L-368,899 hydrochloride]	87.07 ± 0.83
CN1CC(=O)N=C1NC(=O)Nc1cccc(Cl)c1 [Fenobam]	80.93 ± 0.68
COc1ccc(-n2[nH]c3c4c(ncc3c2=O)CCCCC4)cc1	92.03 ± 0.15
C=C1/C(=C\C=C2/CCC[C@]3(C)[C@@H]([C@H](C)/C=C/[C@@H](O)C4CC4)CC[C@@H]23)C[C@@H](O)C[C@@H]1O [Calcipotriol]	83.9 ± 3.1
O=C(Nc1cc(C(F)(F)F)cc(C(F)(F)F)c1)c1cc(Cl)ccc1O	46.8 ± 2.5
Cn1cc(/C=C2\C(=O)Nc3cccnc32)c2ccccc21	67.8 ± 1.2
CCCCCCCCCCCCCCCCn1cc[n+](Cc2ccccc2)c1C	32 ± 6.6
CN(C)CCCSC(=N)N [Dimaprit dihydrochloride]	95.8 ± 1.1
CCCCN1CCCC1CNC(=O)c1cc(C#N)c2ccccc2c1OC (stereo not drawn) [Nafadotride]	84.8 ± 2.4
N[C@@H](C(=O)O)c1ccc(C(=O)O)c(C(=O)O)c1	89 ± 7.8
C=C1C(=O)O[C@@H]2/C=C(\C)CC/C=C(\C)CC[C@@H]12 [Costunolide]	114 ± 2.7
CNc1cc(OC)c(C(=O)NC2CCN(Cc3ccccc3)C2C)cc1Cl (stereo not drawn) [Nemonapride]	86.9 ± 6.9
NC(=O)N/N=C/c1ccc(Oc2ccc(F)cc2)cc1	87.6 ± 3.6
NC(=O)N1c2ccccc2CC(O)c2ccccc21 (stereo not drawn) [Licarbazepine]	86.1 ± 1.1
O=C(O)c1c(Sc2ccccc2)c2cc(Cl)ccc2n1Cc1ccc(Cl)cc1	93.9 ± 8.2
c1ccc(C(O[C@@H]2CCCN(CCc3ccc4c(c3)OCO4)C2)c2ccccc2)cc1 [Zamifenacin fumarate]	90.5 ± 1

SMILES	uninfected host cell viability [%]
OC[C@H]1NC[C@@H](O)[C@@H](O)[C@@H]1O [1-Deoxymannojirimycin hydrochloride]	86.61 ± 0.073
CNC(=O)[C@H]1O[C@@H](n2cnc3c(NCc4cccc(I)c4)ncnc32)[C@H](O)[C@@H]1O	80.94 ± 0.44
CCc1ccc(OCc2ccccc2C(=O)Nc2ccc3nc(C)cc(N)c3c2)cc1	15 ± 0.61
NC(=O)N1C(=O)/C(=C(\O)c2cccs2)c2cc(Cl)ccc21 [Tenidap]	89.1 ± 2
COC(=O)/C=C/c1cccc(N(Cc2ccc(-c3ccc(N(C)C)cc3)cc2)C(=O)C2CCCCC2)c1 [Fexaramine]	96 ± 2.3
Nc1ncnc2n[nH]c(Nc3ccc(F)cc3)c12	80.93 ± 0.35
NCCNC(=O)c1ccc(Cl)cn1 [Lazabemide hydrochloride]	94.7 ± 1.2
Nc1nc2c(nc(Br)n2[C@@H]2O[C@@H]3COP(=O)(O)O[C@H]3[C@H]2O)c(=O)[nH]1 [8-Bromo-cGMP, sodium salt]	89.8 ± 1.7
CN1c2cc3c(cc2N=C(c2ccc(C(=O)O)cc2)c2ccccc21)C(C)(C)CCC3(C)C	100 ± 8.6
CC[C@H](CO)Nc1nc(Nc2cccc(-c3ccccn3)c2)c2ncn(C(C)C)c2n1 [(R)-DRF053 dihydrochloride]	84.1 ± 1.9
Nc1ccc(-c2cccc3c(=O)cc(N4CCOCC4)oc23)cc1	77 ± 0.83
CCc1c2c(nc3ccc(O)cc13)-c1cc3c(c(=O)n1C2)COC(=O)[C@]3(O)CC	77.3 ± 8.2
Cc1cc(Cn2cnc3c2CC(C(=O)O)N(C(=O)C(c2ccccc2)c2ccccc2)C3)ccc1N(C)C (stereo not drawn)	82.1 ± 3.1
Cc1ccccc1C(=O)c1ccc(Nc2ccc(Br)cc2N)cc1Cl	84 ± 2.2
CN(C)CCCn1cc(C2=C(c3c[nH]c4ccccc34)C(=O)NC2=O)c2ccccc21	62.3 ± 1.5
O/N=C/c1ccc(-c2ccc(O)c(F)c2)c(Cl)c1O	91.86 ± 0.49
